Only some compounds are listed: those with a hit (about 1.8% of all), similar ones and a draw of the others.
LYPLA2 counter: LYPLA2 inhibitors, primary screen, counter-screen for PME1 inhibitor project, biochemical, fluorescence polarization, FP-Rh probe ABPP; recombinant LYPLA2; inhibition, % at 5.9 µM; 320,000 tested, 0.38% active; AID 2177, 2009;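 active means inhibition above the screen-wide mean plus 3 SD, limit set per campaign, cut at about 26% in these data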
Target sequence (O95372 whole entry, looked up): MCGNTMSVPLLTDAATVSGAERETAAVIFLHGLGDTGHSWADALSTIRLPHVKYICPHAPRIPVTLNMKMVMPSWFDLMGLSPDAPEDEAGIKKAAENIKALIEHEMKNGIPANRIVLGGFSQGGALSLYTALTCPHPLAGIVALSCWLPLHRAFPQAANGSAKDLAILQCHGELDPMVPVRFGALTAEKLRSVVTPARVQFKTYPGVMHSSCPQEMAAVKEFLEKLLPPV
GSTO1 counter: inhibitors of recombinant GSTO1, primary screen, counter-screen for RBBP9 inhibitor project, biochemical, fluorescence polarization; inhibition, % at 5.96 µM; activity-based probe fluorescence polarization; Glutathione S-transferase omega-1 (Homo sapiens), P78417; 300,000 tested, 1.1% active;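 active means inhibition above the campaign mean inhibition plus 3 SD, cut at about 35% in these data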
Target sequence (P78417 whole entry, looked up): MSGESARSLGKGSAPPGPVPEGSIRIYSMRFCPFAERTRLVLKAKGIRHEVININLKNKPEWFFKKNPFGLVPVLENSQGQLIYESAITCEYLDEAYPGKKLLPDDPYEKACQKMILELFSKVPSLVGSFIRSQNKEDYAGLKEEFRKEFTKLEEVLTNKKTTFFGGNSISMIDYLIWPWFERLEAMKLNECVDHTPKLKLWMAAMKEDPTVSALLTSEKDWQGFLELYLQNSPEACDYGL
Fam108B inh: mouse Fam108B serine hydrolase inhibitors, primary screen, counter-screen for RBBP9 inhibitor project, biochemical, fluorescence polarization; recombinant Fam108B, FP-Rh probe fluorescence polarization; inhibition, % at 9.51 µM; AID 1947, 2009; 300,000 tested, 0.33% active;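 active means inhibition above the screen mean inhibition plus 3 SD, computed separately per campaign, cut at about 18% in these data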;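 further: inhibitors lower polarization as less probe binds the enzyme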
LYPLA1 counter: LYPLA1 inhibitors, primary screen, counter-screen for PME1 inhibitor project, biochemical, fluorescence polarization, FP-Rh probe ABPP | recombinant LYPLA1 | inhibition, % at 5.9 µM | 320,000 tested, 0.16% active | AID 2174, 2009;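 active means inhibition above the mean of all tested compounds plus 3 SD, set per campaign, cut at about 14% in these data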;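 further: inhibitors block serine hydrolase probe labeling of LYPLA1 so polarization falls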
PAD4 inh: human PAD4 inhibitors, primary screen, biochemical, fluorescence polarization, 1536-well format | Protein-arginine deiminase type-4 (Homo sapiens), Q9UM07 | recombinant PAD4, RCA probe fluorescence polarization | inhibition, % at 6.36 µM | 330,000 tested, 0.41% active | AID 485272, 2010;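 active means percent inhibition above a cutoff equal to the mean of all tested compounds plus 3 SD, cut at about 15% in these data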
PME-1 inh: PME-1 inhibitors via competitive probe labeling, primary screen, biochemical, fluorescence polarization, FP-Rh probe, HTS. Protein phosphatase methylesterase 1 (Homo sapiens), Q9Y570. recombinant PME-1. inhibition, % at 5.9 µM. 320,000 tested, 0.53% active;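 active means inhibition above the campaign mean of all compounds plus 3 SD, cut at about 26% in these data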;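 further: competitive labeling of PME-1 active site by serine hydrolase directed probe; inhibitors block probe labeling so polarization falls and inhibition rises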
GSTO1 inh conf: GSTO1 inhibitor hit confirmation, counter-screen for RBBP9 inhibitor project, biochemical, fluorescence polarization, triplicate; shares compounds with GSTO1 counter; recombinant GSTO1, probe fluorescence polarization; inhibition, % at 5.96 µM; 2,400 tested, 54% active;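 active means inhibition above the primary screen's cutoff, its mean inhibition plus 3 SD, cut at about 35% in these data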;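 further: loss of polarization as inhibitors block binding of rhodamine sulfonate ester activity probe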
GSTO1 recomb ABPP: inhibitors of purified human GSTO1, late-stage follow-up, biochemical, gel ABPP, SE-Rh probe, percent inhibition. shares compounds with GSTO1 counter. inhibition, % at 1 µM. AID 463110, 2010. recombinant GSTO1, gel ABPP SE-Rh probe fluorescence. 130 tested, 30% active;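 active means inhibition of the enzyme GSTO1 above about 75%, limit read from the data; inactive means inhibition below that limit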
LYPLA2 confirm: LYPLA2 inhibitors, retest, confirmation, counter-screen for PME1 inhibitor project, biochemical, fluorescence polarization, FP-Rh probe ABPP | inhibition, % at 5.9 µM | AID 2232, 2010 | shares compounds with LYPLA2 counter | recombinant LYPLA2 | 1,100 tested, 72% active;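 active means mean inhibition across replicates above the hit cutoff set in the primary screen, cut at about 26% in these data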;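 further: blocked labeling of the enzyme by serine hydrolase FP-Rh probe lowers polarization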
PAD4 FP conf: human PAD4 inhibitors, confirmation, biochemical, fluorescence polarization; shares compounds with PAD4 inh; recombinant PAD4, RCA probe fluorescence polarization; inhibition, % at 6.36 µM; 1,200 tested, 28% active; AID 488796, 2010;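 active means mean inhibition across replicates above the hit cutoff set by the earlier primary screen, cut at about 15% in these data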;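 further: inhibitors block active-site labeling by the probe so polarization falls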
Large screens that a line does not name were inactive (follow-up assays come after a bar, where shown); ! = not confirmed by another sample.

CCS(=O)(=O)NCc1ccc2[nH]c3c(c2c1)CCCC3	GSTO1 counter 46 | GSTO1 inh conf 60
Cc1nnc2ccc(N3CCN(C(=O)c4ccccc4)CC3)nn12	none
Cc1cccc(N2CCN(C(=O)c3ccc(CNc4c(N5CCC(C)CC5)c(=O)c4=O)cc3)CC2C)c1 (stereo not given)	none
COC(=O)c1cc(S(=O)(=O)Nc2cccc(OC)c2)cn1C	none
Cc1ccc(S(=O)(=O)CCC(=O)N(Cc2nnc(-c3ccc(Cl)cc3)o2)C2CC2)cc1	none (no result: GSTO1 counter, Fam108B inh)
O=C(CN(c1ccc([N+](=O)[O-])cc1)S(=O)(=O)c1ccccc1)N1CCCCC1	none
O=C(Nc1ccc(S(=O)(=O)NCc2ccccc2)cc1)c1ccc(Br)o1	none
Cc1cccc(NS(=O)(=O)c2cccc(C(=O)NCCCN3CCOCC3)c2)c1	none
O=C(NN=c1c(=O)c2ccccc2c1=O)c1ccccc1	GSTO1 counter 77, PAD4 inh 44 | GSTO1 inh conf 72 | PAD4 FP conf 45
COc1ccnc(CS(=O)c2nc3cc(OC(F)F)ccc3[nH]2)c1OC (stereo not given)	none
O=C(COc1ncnc2cc(Cl)ccc12)c1ccccc1	none
NS(=O)(=O)c1ccc2nc(NC(=O)c3ccc4c(c3)OCCO4)sc2c1	GSTO1 counter 42.2 | GSTO1 inh conf inactive
COc1cccc(/C=N/NC(=O)NC2CCCCC2)c1O	GSTO1 counter 38.3 | GSTO1 inh conf inactive
O=[N+]([O-])c1ccc(O)c(/C=N/Nc2nn[nH]n2)c1	GSTO1 counter 47.2 | GSTO1 inh conf inactive
COC(=O)C1=C(N)Oc2cc(C)n(Cc3cccnc3)c(=O)c2C1c1cccc(OC)c1OC (stereo not given)	none
CC1(OC(=O)C2CCCC2)C(=O)C=C2C=C(c3ccsc3)N(C3CC3)C=C2C1=O (stereo not given)	GSTO1 counter 47.1 | GSTO1 inh conf inactive
CCn1nc(C)cc1C(=O)N1CCCC(N2CCN(c3cccc(Cl)c3)CC2)C1 (stereo not given)	LYPLA2 counter 46, GSTO1 counter 47 | GSTO1 inh conf inactive | LYPLA2 confirm 46
CC(CNc1ccccc1O)C(=O)O (stereo not given)	GSTO1 counter 45.0 | GSTO1 inh conf inactive
C=CCN1C=C2C(=O)C(C)(OC(=O)C3CCCC3)C(=O)C=C2C=C1c1ccsc1 (stereo not given)	GSTO1 counter 40.9 | GSTO1 inh conf inactive
O=C(NCCO)c1ccc2nc(-c3ccco3)c(-c3ccco3)nc2c1	GSTO1 counter 75, PAD4 inh 30 | GSTO1 inh conf 57 | PAD4 FP conf inactive
O=C1c2c(O)cc(O)cc2O[C@H](c2ccc(O)cc2)[C@H]1O	none
COCc1cc(CNC(=O)C2CCC(=O)N(Cc3ccccc3F)C2)[nH]n1 (stereo not given)	none
N#CC1(c2nc3ccccc3[nH]2)CC1c1ccc2c(c1)OCO2 (stereo not given)	GSTO1 counter 46.0 | GSTO1 inh conf inactive
CS(=O)(=O)Nc1nc2n(n1)C(c1ccccc1)CC(c1ccccc1)N2 (stereo not given)	none
Cc1ccccc1-n1nnnc1SCc1ncc(-c2ccccc2)o1	none
c1ccc2c3c([nH]c2c1)-c1[nH]ncc1CC3	GSTO1 counter 74.1 | GSTO1 inh conf inactive
C[C@@]12C(=O)Nc3ccc(Cl)cc3C(=O)N1[C@H]1c3ccccc3OC[C@@H]1[C@@H]2c1ccccc1	none
COc1ccc(-c2cc(=O)[nH][nH]2)cc1OC	GSTO1 counter 66, PAD4 inh 65 | GSTO1 inh conf inactive | PAD4 FP conf inactive
CCCOc1nc(C)cc(COC)c1C(N)=O	none
N#Cc1ccc(CN2CCN(c3ccc(S(=O)(=O)N4CCCC4)cn3)CC2)cc1	none (no result: GSTO1 counter, Fam108B inh)
CCc1ccc(OCC(=O)N/N=C2\CC(=O)c3ccccc32)cc1	GSTO1 counter 61, PAD4 inh 25 | GSTO1 inh conf inactive | PAD4 FP conf inactive
COc1ccc(/C=N/Nc2ccc(C(=O)O)cc2)cc1Br	none
Cc1cc(C)cc(NC(=O)CCc2c(C)nn(-c3ccc(N4CCCCC4)nn3)c2C)c1	GSTO1 counter 67.0 | GSTO1 inh conf inactive
CCc1ccc(-n2c(SCC(=O)NC3CCS(=O)(=O)C3)nc3ccccc3c2=O)cc1 (stereo not given)	none (no result: GSTO1 counter, Fam108B inh)
Cc1oc2c(c1C(=O)NCc1cccnc1)C(=O)c1ccccc1C2=O	GSTO1 counter 59.7 | GSTO1 inh conf 48.4
CN(C)NC(=S)NC(=O)C12CC3CC(CC(C3)C1)C2	none
COc1ccc(C(C)(C)NC(=O)C2CCC(=O)N(C3CC3)C2)cc1OC (stereo not given)	none
COc1ccccc1C1CC(c2cccs2)=NN1C(=O)CCC(=O)O (stereo not given)	none
CC(C)=C1C(=O)NN(c2ccc(C)c(Cl)c2)C1=O	GSTO1 counter 44 | GSTO1 inh conf inactive
Cc1ccc[n+](-c2nc3ccccc3nc2C(=C=[N-])C#N)c1	GSTO1 counter 62.5 | GSTO1 inh conf 35.7!
COc1ccc2oc(-c3ccc(C)c(NC(=O)c4ccc(N5CCOCC5)c([N+](=O)[O-])c4)c3)nc2c1	none
COc1ccc(CCNC(=O)CCS(=O)(=O)Cc2ccccc2C)cc1OC	none

Bioassay records (PubChem BioAssay)
